HCV inh: HCV inhibition. AID 651820. 3.4% of 340,000 active. Potency, µM (series often up to 41.8 µM), for inactives: top-dose activity change, negative = inhibition, hits mostly inhibitors. Huh7.5.1 HCVcc-Cre infection, luciferase reporter, 44 h; active = well fitted inhibition curve with a large enough effect; inconclusive = small, poorly fitted or top-dose-only effect, or another doubt; inactive = no such curve, though single readings can be large or run the other way; note: potency is the fitted concentration of half-maximal effect
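1,000 cells/well; 4 h culture; + compound; + HCVcc-Cre (~0.5 moi); 44 h; luciferase substrate, RT 15 min; read 15 sec.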
HCMV inh: blocks human cytomegalovirus replication. HFF cells, HCMV-luciferase reporter, 72 h; active compounds read low. activity change, negative = inhibition, % at 57.5 µM. 4.5% of 410,000 active. AID 1259415; in the data active = activity change below about -60%; inconclusive = no clear call, values can overlap the other calls; inactive = above about -39%
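After 16 h attachment at 37C, HFF cells received test compound and HCMV-luciferase (1 PFU/cell); reporter luminescence read 72 h later, data normalized against buffer-only and known inhibitor Salinomycin.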
VACV Venus inh: vaccinia inhibition (Venus reporter); Potency, µM (titrated, usually from 36.5 µM), inactives show at the top dose activity change, negative = inhibition, usual class: inhibitors; Vaccinia virus Venus reporter expression, fluorescence; 0.46% of 330,000 active; calls by dose curve; tested in A549 cells; note: potency is the fitted concentration of half-maximal effect; nearly all actives have a fitted effect of over 30% in size
FMDV inh: antivirals against foot and mouth disease virus; FMDV antiviral cell-based qHTS; Potency, µM (doses to about 57.9 µM), for inactives: at the top dose activity change, negative = inhibition, hits mostly inhibitors; 1.2% of 410,000 active; AID 1159524; calls by dose curve; tested in HEK293T cells; note: read-out not given here; potency is the fitted concentration of half-maximal effect; nearly all actives have a fitted effect of over 45% in size
VACV mCherry inh: inhibitors of vaccinia virus infection (mCherry reporter signal); Potency, µM (highest dose often 36.5 µM), for the others: at the highest dose activity change, negative = inhibition, actives largely listed as inhibitors; Vaccinia virus mCherry reporter infection, fluorescence; 0.63% of 310,000 active; calls by dose curve; tested in A549 cells; note: potency is the fitted concentration of half-maximal effect; nearly all actives have a fitted effect of over 35% in size
Active calls of the source: *; i = inactive; ? = inconclusive; nt = not tested or not shown; [ ] = another dose, or the depositor's remark. Only some compounds are listed: those with a hit (about 7.3% of all), similar ones and a draw of the others. % is set by controls: 0 for no effect and ±100 for the full control effect.

SMILES | HCV inh | HCMV inh | VACV Venus inh | FMDV inh | VACV mCherry inh
O=C(CNC(=O)C12CC3CC(CC(C3)C1)C2)N1CCN(S(=O)(=O)/C=C/c2ccccc2)CC1 | -1.4% | -71.9* | -9.9% | 39.8µM* | -9.0%
CCCCNS(=O)(=O)c1ccc(NC(=O)Cc2ccc(OC)cc2)cc1 | ? | -67.0* | -17.3% | -1.9% | -4.9%
Cc1ccc(S(=O)(=O)N2CCN(c3ccc(C(F)(F)F)cc3[N+](=O)[O-])CC2)cc1 | ? | -76.9* | ? | ? | -26.2%
C[C@]12CCCCC3=CC(=O)C=C[C@@]31OC(=O)CC2 | nt | -17.0 | nt | nt | nt
CCn1c(CN2CCN(c3cccc(Cl)c3)CC2)nc2c1c(=O)[nH]c(=O)n2C | nt | -19.0 | -6.5% | -17.5% | -10.4%
O=C(CN1CCCC1)Nc1ccc(NC(=O)Nc2ccccc2Cl)cc1 | ? | 52.6 | -23.2% | 49.0% | nt
CCC[C@H]1[C@@H](NS(=O)(=O)c2ccc3ccccc3c2)CC[C@@]23CCCN2C(=O)CCC[C@@H]13 | nt | -14.3 | nt | nt | nt
COc1cc(OC)cc(-c2sc3ccc(OC)cc3c2-c2ccc(O)cc2)c1 | ? | -33.8 | ? | -17.6% | ?
CCCCC(O)(c1ccccc1)C(CN1CCOCC1)c1ccccc1 (configuration not stated) | ? | -19.6 | nt | ? | nt
CC(=O)N1c2c(cc(Br)cc2S(=O)(=O)N2CCN(c3cc(C)ccc3C)CC2)CC1C (configuration not stated) | nt | -32.7 | -0.3% | 0.0% | -2.9%
CC1Cc2ccccc2N1C(=O)c1ccc(F)c(S(=O)(=O)N2CCOCC2)c1 (configuration not stated) | -6.9% | -35.1 | -17.4% | -6.6% | -21.7%
Cc1cccc(Nc2nnc(SCC(=O)NC3CCCc4ccccc43)s2)c1C (configuration not stated) | ? | -37.4 | ? | 39.8µM* | ?
O=C(c1ccc(F)cc1)n1nc(-c2cccnc2)nc1NCc1ccc(F)cc1 | nt | 4.7 | -5.0% | -5.1% | -10.2%
COC(=O)c1ccccc1S(=O)(=O)Nc1ccc2cn[nH]c2c1 | 5.6% | 61.3 | -10.5% | 19.6% | -12.9%
CCC(=O)Nc1cccc(C2=NOC3(C2)C[C@@H](C(N)=O)N(C(=O)CC(c2ccccc2)c2ccccc2)C3)c1 (some centres not stated) | -13.9% | -66.7* | -14.2% | 27.3% | -1.7%
CCN(CC)S(=O)(=O)c1cccc(NC(=O)c2cncc(Br)c2)c1 | ? | -3.6 | -22.7% | -5.6% | i
C#CC(C)(C)NS(=O)(=O)c1cc(-c2nnc(Nc3ccc(C)cc3)c3ccccc23)ccc1C | nt | -86.6* | ? | 32.2% | ?
O=C(Nc1ccc(S(=O)(=O)N2CCCC2)cc1)c1ccc([N+](=O)[O-])o1 | 2.82µM* | nt | nt | ? | nt
O=C(NC[C@H]1CCCCN1)c1cc(OCC(F)(F)F)ccc1OCC(F)(F)F | nt | nt | nt | -5.4% | nt
CC1CC(C)CN(C(C)C(=O)Nc2cc(S(=O)(=O)N3CCCCC3)ccc2Cl)C1 (configuration not stated) | 14.3% | -9.3 | -16.7% | -23.8% | i
NC(=O)[C@@H]1CC2(CC(c3cccc(NC(=O)COc4ccc(Cl)cc4)c3)=NO2)CN1C(=O)COc1ccc(Cl)cc1 (some centres not stated) | 10µM* | -18.2 | ? | 0.0% | ?
COc1ccc(C(=O)NCCN2Cc3ccccc3OC(c3ccsc3)C2)c(OC)n1 (configuration not stated) | nt | nt | 10.0% | -9.8% | -8.0%
c1ccc(-c2csc3ncnc(NCCN4CCOCC4)c23)cc1 | 11.2µM* | -76.8* | ? | 22.4µM* | -12.6%
Brc1ccc(-c2csc(Nc3nc(-c4ccc(Br)cc4)cs3)n2)cc1 | -29.5% | -86.7* | -10.3% | -1.4% | ?
O=C(NCCc1ccc(Cl)cc1)c1ccc(CS(=O)Cc2cccc(Cl)c2)o1 (configuration not stated) | nt | -64.1* | -15.0% | ? | i
SMILES | HCV inh | HCMV inh | VACV Venus inh | FMDV inh | VACV mCherry inh
CC(=O)c1cc(-c2ccccc2)n(CCC(=O)Nc2ccc(C)cc2C)c1C | nt | 0.0 | -16.8% | 0.0% | -19.1%
CCOC(=O)CSc1cccc2cccnc12 | 6.31µM* | -87.0* | ? | ? | nt
CCOc1ccc(-c2cn3c(n2)sc2cc(C(=O)NCCCN(CC)CC)ccc23)cc1 | nt | nt | ? | 6.6% | ?
C=CS(=O)(=O)N(C(=C)C(=O)OC)S(C)(=O)=O | nt | -80.7* | nt | nt | nt
N#Cc1c(Nc2ccc(Cl)cc2)s[nH]c1=O | 3.4% | -65.8* | -14.2% | 29.0% | -1.6%
O=[N+]([O-])c1ccc(CN2CCN(c3ccc(Cl)cc3)CC2)o1 | 4.0% | 34.5 | -13.5% | -21.7% | -18.0%
CCCOc1ccccc1C(=O)N1CCC(c2nc3ccccc3s2)CC1 | nt | -36.4 | -1.7% | 0.0% | -13.5%
CNc1c(Cl)cc(C=O)cc1Cl | nt | nt | -9.0% | nt | 24.5%
CN(C)c1ccc(N=Nc2ccc(C(=O)O)cc2)cc1 | 16.1% | -15.3 | -9.0% | 11.2µM* | i
NS(=O)(=O)c1ccc(CCNc2ccn3nc(-c4cccc(C(F)(F)F)c4)cc3n2)cc1 | nt | -28.5 | ? | ? | 8.91µM*
CCOC(=O)C1(CCOc2ccccc2)CCN(Cc2cccn2-c2cccnc2)CC1 | ? | -72.4* | -20.0% | -26.0% | -0.6%
CC(C)(C)NC(=O)C(c1ccncc1)N(C(=O)Cn1nnc(-c2ccc(F)cc2)n1)c1ccccc1F (configuration not stated) | 7.0% | -30.5 | -6.1% | -6.5% | -14.1%
Cc1sc2nc(C(C)C)nc(SCC(=O)N3CCN(C(=O)c4ccco4)CC3)c2c1C | 11.2µM* | -26.2 | -28.2% | ? | -27.6%
O=C(NCc1ccccc1F)C(=O)NCC(c1ccco1)S(=O)(=O)c1ccccc1 (configuration not stated) | nt | -18.0 | -7.4% | -17.8% | -14.5%
NC(=O)[C@@H]1CC2(CC(c3cccc(NC(=O)CC(c4ccccc4)c4ccccc4)c3)=NO2)CN1C(=O)c1ccc(Cl)cc1 (some centres not stated) | ? | -72.4* | ? | -27.2% | ?
COc1ccc(CN2CCN(C(=O)C3CCC(CNS(=O)(=O)c4ccccc4)CC3)CC2)c(OC)c1OC (configuration not stated) | 3.55µM* | -101.6* | -15.4% | ? | i
CCc1ccccc1NC(=O)c1ccc(F)c(S(=O)(=O)N2CCN(c3cccc(Cl)c3)CC2)c1 | nt | -35.0 | -19.0% | ? | -13.7%
Cc1cc(C)n2cc(CSc3nnc(-c4ccccc4)c(-c4ccccc4)n3)nc2n1 | 5.6% | -9.1 | nt | 28.2µM* | nt
O=C(N/N=C/c1c[nH]c2ccccc12)c1[nH]c2ccc(Br)cc2c1-c1ccccc1 | -26.0% | -86.1* | nt | ? | nt
COC(=O)C1C(=O)C2=C(CC1C)NC(C)=C(C(=O)OCc1ccc(OC)cc1)C2c1ccc(C)o1 (configuration not stated) | ? | 6.4 | nt | -0.4% | nt
Cc1nc2ccc(NS(=O)(=O)c3c(F)cc(F)cc3Br)cc2s1 | ? | ? | nt | -8.8% | nt

High-throughput results: PubChem, National Center for Advancing Translational Sciences (NCATS)
